High-throughput results: PubChem, several laboratories
Y pestis TopoI: Y. pestis Topo-I inhibition via cleavage products. activity, % at 10 µM. 0.064% of 360,000 active. AID 504884. Y. pestis Topo-I cleavage product accumulation, plate reader; in the data active = activity above about 50%, passing the limit was not always enough
CCHF vOTU inh-1: CCHFV vOTU protease inhibition. inhibition, % at 11.5 µM. Pep-AMC fluorescence. 0.55% of 370,000 active; also: 0% = vehicle wells with enzyme and 100% = no enzyme wells
PrPC surface inh: inhibitors of human cell surface prion protein PrPC; P04156; TR-FRET read-out; inhibition, % at 13.8 µM; 0.43% of 370,000 active; in the data active = inhibition above about 24%; also: 0% = median of the test wells and 100% = reference compound wells
Vc quorum ag: inducers of Vibrio cholerae quorum light production without autoinducers | activation, % at 18.7 µM | V. cholerae BH1578 lux reporter, luminescence, 6 h | 0.16% of 350,000 active; in the data active = activation mostly above about 9.7%, no sharp cut-off
CCHF vOTU inh-2: confirmation of CCHF virus vOTU protease inhibitors. AID 686976. 17% of 1,900 active. shares compounds with CCHF vOTU inh-1. Recombinant CCHFV vOTU, Pep-AMC fluorescence. inhibition, % at 11.5 µM
* = called active by the depositor. This is a sample that favours compounds with a hit; in the whole collection about 1.1% have one here. Rule as the data show it, unless noted: active = inhibition above about 30%; inactive = the rest.

Results for O=C(COc1ccc2ccccc2c1)N1CCN(c2ccccc2)CC1 ?
Y pestis TopoI: 2; CCHF vOTU inh-1: 2; PrPC surface inh: -2; Vc quorum ag: -1

How did O=C(O)c1ccc(Nc2ccc([N+](=O)[O-])c3nonc23)cc1 do in these assays?
Y pestis TopoI: 6; CCHF vOTU inh-1: 2; PrPC surface inh: -48; Vc quorum ag: -2

What do the screens show for `COc1cccc2sc(Nc3nnc(-c4cccs4)o3)nc12`?
Y pestis TopoI: 11; CCHF vOTU inh-1: -13; PrPC surface inh: 4; Vc quorum ag: -2

How did Cc1ccc(NC(=O)c2ccc([N+](=O)[O-])o2)c(C)c1 do in these assays?
Y pestis TopoI: 2; CCHF vOTU inh-1: -3; PrPC surface inh: 0; Vc quorum ag: inactive

Results for O=C(Nc1ccccc1C(=O)O)c1cccc(NC(=O)c2ccc(Br)o2)c1 ?
Y pestis TopoI: -2; CCHF vOTU inh-1: 30*; PrPC surface inh: -1; CCHF vOTU inh-2: 2

How did Cc1ccc(S(=O)(=O)N2C[C@H]3N(C(=O)OC(C)C)N(C(=O)OC(C)C)C[C@H](OC(=O)NC4CCCC4)[C@@]3(O)C2)cc1 do in these assays?
Y pestis TopoI: 15; CCHF vOTU inh-1: 14; PrPC surface inh: 1; Vc quorum ag: 0

What do the screens show for `O=C(OCC(=O)N1CCc2ccccc21)c1ccc([N+](=O)[O-])o1`?
Y pestis TopoI: -6; CCHF vOTU inh-1: 40*; PrPC surface inh: -33; Vc quorum ag: inactive; CCHF vOTU inh-2: -6

How did CCOC(=O)c1csc(NC(=O)CCS(=O)(=O)c2ccc(Cl)cc2)n1 do in these assays?
Y pestis TopoI: 1; CCHF vOTU inh-1: -6; PrPC surface inh: 2; Vc quorum ag: 0

What do the screens show for `Cc1ccc(-n2ncc3c(N4CCCC4)ncnc32)c(C)c1`?
Y pestis TopoI: 8; CCHF vOTU inh-1: -4; PrPC surface inh: -6; Vc quorum ag: 0

Results for CC(=O)[C@@H]1[C@@H]2C(=O)N(c3ccc(F)c(Cl)c3)C(=O)[C@@H]2C2c3ccccc3C=CN21 (stereo partly drawn) ?
CCHF vOTU inh-1: 95*; PrPC surface inh: 9; CCHF vOTU inh-2: 75*

How did C=C1C(=O)OC2CC3(C)OC3CCC(C)=CC(OC(C)=O)C12 (stereo not drawn) do in these assays?
Y pestis TopoI: 2; CCHF vOTU inh-1: 0; PrPC surface inh: 5; Vc quorum ag: inactive

What do the screens show for `CC1CCN(c2ccc(/C=N/n3nnnc3N)cc2[N+](=O)[O-])CC1`?
Y pestis TopoI: 17; CCHF vOTU inh-1: 8; PrPC surface inh: 1; Vc quorum ag: inactive

Results for Cc1ccc(NC(=O)Cn2nnc(-c3ccncc3)n2)cc1C ?
CCHF vOTU inh-1: -3; PrPC surface inh: 1

What do the screens show for `COc1cc(NCCCC(C)N)c2ncccc2c1` (stereo not drawn)?
Y pestis TopoI: -20; CCHF vOTU inh-1: 65*; PrPC surface inh: -52; Vc quorum ag: inactive; CCHF vOTU inh-2: 108*

Results for COC(=O)C1=C(C)N(Cc2ccc(C(F)(F)F)cc2)C(=NCc2ccc(OC)cc2)NC1c1ccccc1C(F)(F)F (stereo not drawn) ?
CCHF vOTU inh-1: 35*; PrPC surface inh: 4; CCHF vOTU inh-2: -6

What do the screens show for `COC1=CC(=O)c2nc(Cl)ccc2C1=O`?
CCHF vOTU inh-1: 113*; PrPC surface inh: -10; CCHF vOTU inh-2: 100*

What do the screens show for `C[C@@H]1CN([C@@H](C)CO)C(=O)CCCn2nncc2CO[C@H]1CN(C)C(=O)Nc1ccccc1C(F)(F)F`?
Y pestis TopoI: -6; CCHF vOTU inh-1: 30*; PrPC surface inh: 5; Vc quorum ag: 0; CCHF vOTU inh-2: -20

How did CCCCCC(C)NC(=O)CN1C(=O)NC(C)(c2ccc3ccccc3c2)C1=O (stereo not drawn) do in these assays?
Y pestis TopoI: 15; CCHF vOTU inh-1: 32*; PrPC surface inh: 5; Vc quorum ag: inactive; CCHF vOTU inh-2: 4

Results for COCc1cc(N2CCN(C(=O)OC(C)(C)C)C[C@H]2C)ccc1N1C[C@@H](C)O[C@@H](C)C1 ?
CCHF vOTU inh-1: 35*; PrPC surface inh: 8; CCHF vOTU inh-2: -3

Results for COC(=O)C1=C(C)N(Cc2cccc(C(F)(F)F)c2)C(=NCc2ccc(C(F)(F)F)cc2)NC1c1cccc(F)c1 (stereo not drawn) ?
CCHF vOTU inh-1: 38*; PrPC surface inh: 4; CCHF vOTU inh-2: 3

Results for Cc1ccc2[nH]c3c(c2c1)CCNC3=O ?
Y pestis TopoI: 8; CCHF vOTU inh-1: -26; PrPC surface inh: 6; Vc quorum ag: -1

What do the screens show for `Cc1ccc(S(=O)(=O)Nc2nc(-c3ccccc3)cs2)cc1`?
Y pestis TopoI: 12; CCHF vOTU inh-1: 5; PrPC surface inh: -5; Vc quorum ag: 0

Results for CC(=O)Oc1ccc(/C=C2/C(=O)N(c3ccccc3)N=C2C)cc1 ?
Y pestis TopoI: -6; CCHF vOTU inh-1: 103*; PrPC surface inh: -6; Vc quorum ag: -2; CCHF vOTU inh-2: -12

Results for CC(C)CCc1c(O)nc(SCC(=O)N2CCCCCC2)[nH]c1=O ?
Y pestis TopoI: 3; CCHF vOTU inh-1: 0; PrPC surface inh: 2; Vc quorum ag: 0

How did CC12CC(c3ccccc3O1)C(C(=O)OCc1ccccc1)C(=O)N2 (stereo not drawn) do in these assays?
Y pestis TopoI: 7; CCHF vOTU inh-1: 38*; PrPC surface inh: -3; Vc quorum ag: 0; CCHF vOTU inh-2: -3

How did COc1ccc(-c2cccc(C(=O)Nc3ccc(C)cc3)c2)cc1 do in these assays?
Y pestis TopoI: 7; CCHF vOTU inh-1: 31*; PrPC surface inh: 3; Vc quorum ag: inactive; CCHF vOTU inh-2: -4

What do the screens show for `Cc1ccc(S(=O)(=O)N2[C@@H](c3ccc(Cl)c(Cl)c3)C(C(=O)O)=C[C@H]2CC2CCCC2)cc1`?
Y pestis TopoI: 21; CCHF vOTU inh-1: 34*; PrPC surface inh: 2; Vc quorum ag: -1; CCHF vOTU inh-2: 18

Results for FC(F)(F)Oc1ccc(NC2=NCCCS2)cc1 ?
Y pestis TopoI: -2; CCHF vOTU inh-1: 44*; PrPC surface inh: 0; Vc quorum ag: 0; CCHF vOTU inh-2: -9

How did CCOC(=O)C(C)Sc1nc(-c2ccccc2)nc2ccc(F)cc12 (stereo not drawn) do in these assays?
Y pestis TopoI: 7; CCHF vOTU inh-1: 2; PrPC surface inh: 1

How did CC(C)n1nnnc1SCC(=O)Nc1ccc2c(c1)OCCO2 do in these assays?
CCHF vOTU inh-1: 8; PrPC surface inh: -5

Results for CN(C)c1ccc(NC2=C(Cl)C(=O)c3ccccc3C2=O)cc1 ?
Y pestis TopoI: -2; CCHF vOTU inh-1: 56*; PrPC surface inh: -34; Vc quorum ag: inactive; CCHF vOTU inh-2: 14

What do the screens show for `CSC(=NS(=O)(=O)c1ccccc1)SC`?
Y pestis TopoI: -6; CCHF vOTU inh-1: 5; PrPC surface inh: 13; Vc quorum ag: 0

How did CCN1CCN(c2ncnc3scc(-c4ccc(C)c(C)c4)c23)CC1 do in these assays?
Y pestis TopoI: 16; CCHF vOTU inh-1: 9; PrPC surface inh: -3; Vc quorum ag: 0
